Here are results for ten molecules from PubChem BioAssay (Tox21).

Assay [1] is described as follows: Human pregnane X receptor (PXR) small molecule agonists, qHTS cell viability counter screen (AID 1346977). Also: nearly all actives have a fitted effect of over 50% in size. A digest of the protocol: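 PXR-Luc HepG2 cells (2,000/well, 5% charcoal-stripped FBS) preincubated 5 hr, then exposed to compounds 24 hr at 37 C. Viability read in the same wells by CellTiter-Fluor fluorescence, reagent added at 23 hr, 1 hr incubation.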
(In qHTS, concentration-response curves come from the screen itself.)

Assay [2] is described as follows: Caspase-3/7 induction in HepG2 cells by small molecules, qHTS assay (AID 1346978). Also: nearly all actives have a fitted effect of over 15% in size. A digest of the protocol: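 Caspase-3/7 induction was measured by Caspase-Glo 3/7 luminescence (30 min, room temperature) after a 17 hr compound exposure of wild-type HepG2 cells seeded at 2,000 per well and pre-incubated 5 hr.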
Assay [3] in a line: Caspase-3/7 induction in CHO-K1 cells by small molecules, qHTS cell viability counter screen (AID 1346979). Also: nearly all actives have a fitted effect of over 35% in size. The gist of the method: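 Wild-type CHO-K1 cells (1,500/well) treated with compound after 5 h plating; after 16 h at 37C, viability read as CellTiter-Fluor fluorescence following 1 h reagent incubation, in the same wells as the caspase read.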
The nature of assay [4]: Caspase-3/7 induction in CHO-K1 cells by small molecules, qHTS assay (AID 1346980). Also: nearly all actives have a fitted effect of over 15% in size. The gist of the method: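 Luminescent Caspase-Glo 3/7 read (30min, room temperature) quantified apoptosis induction. Cells were wild-type CHO-K1, treated with compound for 17hr at 37 C and 5% CO2.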
Assay [5] in a line: Caspase-3/7 induction in HepG2 cells by small molecules, qHTS cell viability counter screen (AID 1346981). Also: series mostly up to about 92 µM; nearly all actives have a fitted effect of over 30% in size. The gist of the method:
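Counter screen for cytotoxicity: HepG2 exposed 16 hr to compounds, then CellTiter-Fluor viability signal (fluorescence, 1 hr reagent incubation).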

For assay [6], the target named is Nuclear receptor subfamily 1 group I member 2 (Homo sapiens) (UniProt O75469). Kind of assay: Human pregnane X receptor (PXR) small molecule agonists, qHTS assay (AID 1346982). Also: nearly all actives have a fitted effect of over 35% in size. Also: potency is read from the fitted curve at half-maximal effect. A digest of the protocol:
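Luminescence (ONE-Glo, 30 min RT) after 24 hr compound exposure of PXR-Luc HepG2 cells; cells rested 5 hr post-plating in 5% charcoal-stripped FBS medium.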

In assay [7] the target is Cytochrome P450 2D6 (Homo sapiens) (UniProt P10635). Kind of assay: Cytochrome P450 Family 2 Subfamily D Member 6 (CYP2D6) small molecule antagonists: luciferase reporter qHTS assay (AID 1671196). Also: nearly all actives have a fitted effect of over 50% in size. Also: potency is read from the fitted curve at half-maximal effect. A digest of the protocol: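 Inhibition of CYP2D6 was gauged by loss of luminescence, since light produced tracks the luciferin generated from a proluciferin substrate. A 10 min room-temperature preincubation preceded 1 h NADPH-supported turnover.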
In general terms: A reporter such as luciferase makes a cellular process visible.

Assay [8] has as its target Cytochrome P450 2C19 (Homo sapiens) (UniProt P33261). Briefly: Cytochrome P450 Family 2 Subfamily C Member 19 (CYP2C19) small molecule antagonists: luciferase reporter qHTS assay (AID 1671197). Also: nearly all actives have a fitted effect of over 65% in size. Also: potency is read from the fitted curve at half-maximal effect. The gist of the method: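 Inhibition of CYP2C19 was scored from loss of luminescence in a P450-Glo proluciferin substrate assay, NADPH-started and run 1 h at 37C, with ketoconazole as positive control.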

Assay [9] addresses Cytochrome P450 2C9 (Homo sapiens) (UniProt P11712). Kind of assay: Cytochrome P450 Family 2 Subfamily C Member 9 (CYP2C9) small molecule antagonists: luciferase reporter qHTS assay (AID 1671198). Also: nearly all actives have a fitted effect of over 50% in size. Also: potency is read from the fitted curve at half-maximal effect. A digest of the protocol: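 Enzyme-substrate mix preincubated with compound 10 min at room temperature; reaction started with NADPH regeneration solution, 1 h 37C. Luminescent luciferin product read after 20 min detection reagent.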

Assay [10] deals with Cytochrome P450 1A2 (Homo sapiens) (UniProt P05177). Briefly: Cytochrome P450 Family 1 Subfamily A Member 2 (CYP1A2) small molecule antagonists: luciferase reporter qHTS assay (AID 1671199). Also: nearly all actives have a fitted effect of over 50% in size. Also: potency is read from the fitted curve at half-maximal effect. The gist of the method: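 Signal from luciferin formed by CYP1A2 from a proluciferin substrate is read as luminescence, expressed in relative luminescence units. Compounds sit with enzyme 10 min, NADPH-driven reaction runs 1 h, all at room temperature.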

Assay [11] concerns the target Voltage-gated inwardly rectifying potassium channel KCNH2 (Homo sapiens) (UniProt Q12809). Kind of assay: Human Ether-a-go-go-Related Gene (hERG) channel small molecule antagonists: fluorescence cell-based qHTS assay (AID 1671200). A digest of the protocol: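 hERG-U2OS cells plated overnight at 37 C, loaded with FluxOR II dye 1 h at RT in dark; after 10 min, thallium stimulus added. Fluorescence (480/540 nm) read kinetically for 2 min at 1 s intervals.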

For assay [12], the target named is Cytochrome P450 3A4 (Homo sapiens) (UniProt P08684). Kind of assay: Cytochrome P450 Family 3 Subfamily A Member 4 (CYP3A4) small molecule antagonists: luciferase reporter qHTS assay (AID 1671201). The gist of the method:
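P450-Glo CYP3A4 luminescent assay: compounds preincubated 10 min at room temperature with enzyme and proluciferin substrate, NADPH regeneration added, 1 h room-temperature reaction, stopped with luciferin detection reagent; luminescence read after 20 min. Ketoconazole positive control.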

For assay [13], the target named is Nuclear receptor subfamily 1 group I member 2 (Rattus norvegicus) (UniProt Q9R1A7). Kind of assay: Rat pregnane X receptor (rPXR) activation by small molecules, qHTS assay (AID 1346983). Also: nearly all actives have a fitted effect of over 20% in size. To be noted: rPXR luciferase reporter cells, One-Glo luminescence, 24 h; max activation: active compounds read high. A digest of the protocol: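 Luminescent readout (One-Glo luciferase, 30 min room temperature) followed 24 hr compound treatment at 37 C of rPXR cells plated 2,000 per well and preincubated 5hr; qHTS format with compounds delivered in DMSO.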

Assay [14] concerns the target Nuclear receptor subfamily 1 group I member 2 (Homo sapiens) (UniProt O75469). Briefly: CYP3A4 induction through human pregnane X receptor (PXR) by small molecules, qHTS assay (AID 1346984). Also: nearly all actives have a fitted effect of over 40% in size. A digest of the protocol: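 DPX-2 reporter cells; 24h cpd, 37C; Luciferin-IPA 3uM final x3h; One-Glo 30 min RT; lumi read.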
Assay [15] has the same target. Briefly: Human pregnane X receptor (PXR) activation by small molecules, qHTS assay (AID 1346985). Also: nearly all actives have a fitted effect of over 40% in size. The gist of the method: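 DPX-2 cells (HepG2 co-transfected with a PXR response element and a CYP3A4-promoter luciferase construct) were seeded at 2,000 per well, rested 5 hr at 37C, then exposed to DMSO-dissolved compounds for 24 hr. Activation was read as luciferase luminescence.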

Values without a mark were called inactive. Records with an inconclusive call do not appear. Activity calls are given as the source filed them. Calls follow the shape of the dose curve; as a rule, active = well fitted curve in the direction sought with a large enough effect in the repeat runs; inconclusive = weak or mixed curves; inactive = no such curve, though single readings can be large; an effect the other way counts as inactive or inconclusive.
% is scaled to controls: 0 for no effect and ±100 for the full control effect.

Sequence of Cytochrome P450 2D6 (Homo sapiens) (P10635 whole entry, looked up): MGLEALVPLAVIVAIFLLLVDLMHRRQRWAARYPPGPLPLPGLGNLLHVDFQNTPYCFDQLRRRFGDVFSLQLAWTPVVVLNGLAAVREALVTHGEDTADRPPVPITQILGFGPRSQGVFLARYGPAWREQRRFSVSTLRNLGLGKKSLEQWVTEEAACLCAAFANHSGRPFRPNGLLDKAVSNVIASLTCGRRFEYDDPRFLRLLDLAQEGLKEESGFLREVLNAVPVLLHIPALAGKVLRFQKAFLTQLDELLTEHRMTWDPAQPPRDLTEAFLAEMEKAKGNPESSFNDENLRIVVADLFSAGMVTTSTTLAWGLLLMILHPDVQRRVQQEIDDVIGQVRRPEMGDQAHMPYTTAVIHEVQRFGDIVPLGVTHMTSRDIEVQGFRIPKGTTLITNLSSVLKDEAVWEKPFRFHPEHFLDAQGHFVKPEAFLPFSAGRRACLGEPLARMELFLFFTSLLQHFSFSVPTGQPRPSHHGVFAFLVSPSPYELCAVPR
Sequence of Cytochrome P450 2C19 (Homo sapiens) (P33261 whole entry, looked up): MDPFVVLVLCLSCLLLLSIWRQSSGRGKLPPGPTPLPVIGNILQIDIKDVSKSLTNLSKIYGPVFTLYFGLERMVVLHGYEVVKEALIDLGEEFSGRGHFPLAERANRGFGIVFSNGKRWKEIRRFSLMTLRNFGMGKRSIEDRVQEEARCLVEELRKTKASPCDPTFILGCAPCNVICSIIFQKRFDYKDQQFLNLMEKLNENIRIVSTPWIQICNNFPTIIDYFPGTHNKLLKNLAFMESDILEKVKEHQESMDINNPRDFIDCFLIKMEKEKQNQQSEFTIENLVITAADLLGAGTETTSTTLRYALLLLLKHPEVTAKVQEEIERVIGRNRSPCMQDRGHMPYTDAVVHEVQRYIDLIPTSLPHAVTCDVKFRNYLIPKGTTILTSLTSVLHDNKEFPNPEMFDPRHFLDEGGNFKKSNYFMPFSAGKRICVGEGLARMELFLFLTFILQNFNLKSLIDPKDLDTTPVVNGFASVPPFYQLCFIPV
Sequence of Cytochrome P450 1A2 (Homo sapiens) (P05177 whole entry, looked up): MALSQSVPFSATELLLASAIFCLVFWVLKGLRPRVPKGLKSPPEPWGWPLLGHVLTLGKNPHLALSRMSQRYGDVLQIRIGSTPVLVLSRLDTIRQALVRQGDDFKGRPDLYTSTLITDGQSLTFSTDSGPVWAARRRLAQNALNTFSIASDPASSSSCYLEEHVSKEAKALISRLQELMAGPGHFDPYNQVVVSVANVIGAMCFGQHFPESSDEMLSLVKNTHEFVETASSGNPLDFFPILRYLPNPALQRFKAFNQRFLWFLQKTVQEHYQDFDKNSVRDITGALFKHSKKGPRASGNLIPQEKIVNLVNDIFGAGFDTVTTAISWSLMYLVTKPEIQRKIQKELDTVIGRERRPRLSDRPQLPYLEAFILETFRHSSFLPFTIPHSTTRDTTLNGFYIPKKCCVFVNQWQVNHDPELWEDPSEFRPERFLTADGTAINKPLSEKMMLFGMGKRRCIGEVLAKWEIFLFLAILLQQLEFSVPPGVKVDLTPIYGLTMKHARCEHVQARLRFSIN
Sequence of Voltage-gated inwardly rectifying potassium channel KCNH2 (Homo sapiens) (Q12809 whole entry, looked up): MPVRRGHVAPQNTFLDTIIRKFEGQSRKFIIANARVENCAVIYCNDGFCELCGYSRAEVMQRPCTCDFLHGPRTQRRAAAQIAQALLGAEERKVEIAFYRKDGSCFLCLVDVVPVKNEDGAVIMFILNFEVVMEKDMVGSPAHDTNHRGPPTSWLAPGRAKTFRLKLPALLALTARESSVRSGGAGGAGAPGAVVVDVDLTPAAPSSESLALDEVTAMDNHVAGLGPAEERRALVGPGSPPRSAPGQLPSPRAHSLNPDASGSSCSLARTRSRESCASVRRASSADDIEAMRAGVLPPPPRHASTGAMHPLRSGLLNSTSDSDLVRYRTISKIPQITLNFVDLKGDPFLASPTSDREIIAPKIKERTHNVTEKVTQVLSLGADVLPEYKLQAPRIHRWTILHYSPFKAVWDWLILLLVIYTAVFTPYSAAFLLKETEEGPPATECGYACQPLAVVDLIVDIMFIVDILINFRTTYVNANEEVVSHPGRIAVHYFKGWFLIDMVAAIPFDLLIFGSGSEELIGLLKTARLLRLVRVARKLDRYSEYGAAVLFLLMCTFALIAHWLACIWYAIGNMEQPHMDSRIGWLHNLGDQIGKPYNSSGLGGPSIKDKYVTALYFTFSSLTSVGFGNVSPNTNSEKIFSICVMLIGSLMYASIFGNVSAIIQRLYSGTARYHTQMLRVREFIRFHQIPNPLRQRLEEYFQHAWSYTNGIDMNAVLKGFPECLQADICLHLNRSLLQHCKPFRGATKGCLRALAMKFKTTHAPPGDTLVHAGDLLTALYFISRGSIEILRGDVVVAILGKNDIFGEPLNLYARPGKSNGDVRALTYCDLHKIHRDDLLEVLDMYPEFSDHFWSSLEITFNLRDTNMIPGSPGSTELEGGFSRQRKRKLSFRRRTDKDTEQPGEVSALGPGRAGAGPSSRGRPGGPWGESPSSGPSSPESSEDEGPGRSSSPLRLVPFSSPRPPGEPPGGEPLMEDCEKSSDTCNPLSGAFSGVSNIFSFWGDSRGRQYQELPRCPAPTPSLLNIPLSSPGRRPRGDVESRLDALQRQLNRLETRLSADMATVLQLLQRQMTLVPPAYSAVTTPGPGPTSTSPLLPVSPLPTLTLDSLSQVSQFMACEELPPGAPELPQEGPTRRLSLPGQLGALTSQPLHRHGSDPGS
Sequence of Nuclear receptor subfamily 1 group I member 2 (Homo sapiens) (O75469 whole entry, looked up): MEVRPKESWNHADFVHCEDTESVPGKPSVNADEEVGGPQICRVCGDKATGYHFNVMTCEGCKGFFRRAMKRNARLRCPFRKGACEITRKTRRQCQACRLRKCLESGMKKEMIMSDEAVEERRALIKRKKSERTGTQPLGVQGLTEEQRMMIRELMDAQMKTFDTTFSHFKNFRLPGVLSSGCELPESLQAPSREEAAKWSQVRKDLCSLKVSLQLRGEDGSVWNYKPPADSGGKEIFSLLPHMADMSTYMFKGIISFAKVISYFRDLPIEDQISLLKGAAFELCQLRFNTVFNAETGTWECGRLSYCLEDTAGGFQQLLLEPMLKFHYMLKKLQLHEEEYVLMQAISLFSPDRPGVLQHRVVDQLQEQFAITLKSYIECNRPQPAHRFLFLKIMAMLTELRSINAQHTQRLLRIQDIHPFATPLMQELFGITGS
Sequence of Cytochrome P450 3A4 (Homo sapiens) (P08684 whole entry, looked up): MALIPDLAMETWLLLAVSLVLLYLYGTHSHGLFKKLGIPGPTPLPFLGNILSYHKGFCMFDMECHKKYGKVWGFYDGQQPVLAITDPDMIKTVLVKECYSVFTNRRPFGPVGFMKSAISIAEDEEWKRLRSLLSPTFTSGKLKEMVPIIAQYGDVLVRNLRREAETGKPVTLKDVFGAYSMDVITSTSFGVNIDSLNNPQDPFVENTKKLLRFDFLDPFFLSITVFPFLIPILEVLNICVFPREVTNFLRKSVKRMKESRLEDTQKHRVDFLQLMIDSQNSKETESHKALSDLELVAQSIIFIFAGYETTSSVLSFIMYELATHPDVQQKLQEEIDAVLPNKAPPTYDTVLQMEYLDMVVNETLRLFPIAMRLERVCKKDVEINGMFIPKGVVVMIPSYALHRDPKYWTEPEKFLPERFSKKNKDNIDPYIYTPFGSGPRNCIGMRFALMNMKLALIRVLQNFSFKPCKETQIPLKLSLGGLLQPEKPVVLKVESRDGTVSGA
Sequence of Cytochrome P450 2C9 (Homo sapiens) (P11712 whole entry, looked up): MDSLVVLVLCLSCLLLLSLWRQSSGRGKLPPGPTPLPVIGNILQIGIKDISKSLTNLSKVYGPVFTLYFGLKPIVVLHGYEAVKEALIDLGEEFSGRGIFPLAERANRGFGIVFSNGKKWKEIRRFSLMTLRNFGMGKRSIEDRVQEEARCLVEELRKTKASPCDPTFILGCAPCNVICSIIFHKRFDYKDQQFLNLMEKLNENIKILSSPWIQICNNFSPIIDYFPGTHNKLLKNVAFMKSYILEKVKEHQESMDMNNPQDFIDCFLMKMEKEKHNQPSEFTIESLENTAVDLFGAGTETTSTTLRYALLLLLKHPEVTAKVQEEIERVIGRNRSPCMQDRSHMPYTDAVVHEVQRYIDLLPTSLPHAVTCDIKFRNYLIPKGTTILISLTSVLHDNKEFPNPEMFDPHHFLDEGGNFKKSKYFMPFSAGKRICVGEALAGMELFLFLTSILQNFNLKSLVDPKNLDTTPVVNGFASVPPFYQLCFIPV
Sequence of Nuclear receptor subfamily 1 group I member 2 (Rattus norvegicus) (Q9R1A7 whole entry, looked up): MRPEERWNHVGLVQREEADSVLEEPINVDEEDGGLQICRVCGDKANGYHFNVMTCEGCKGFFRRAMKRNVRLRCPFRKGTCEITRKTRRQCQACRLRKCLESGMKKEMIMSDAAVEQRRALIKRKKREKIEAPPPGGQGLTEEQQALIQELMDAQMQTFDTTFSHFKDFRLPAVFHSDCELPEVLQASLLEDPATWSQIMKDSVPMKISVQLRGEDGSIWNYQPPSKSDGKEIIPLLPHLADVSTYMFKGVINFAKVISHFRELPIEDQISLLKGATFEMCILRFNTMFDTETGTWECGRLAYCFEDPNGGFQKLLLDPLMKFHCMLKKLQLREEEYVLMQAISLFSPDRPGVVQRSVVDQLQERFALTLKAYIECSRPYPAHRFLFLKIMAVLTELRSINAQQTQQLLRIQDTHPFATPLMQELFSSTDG

Consider `Cc1nc(-c2ccc(OCC(C)C)c(C#N)c2)sc1C(=O)O`, for which the Potency entry in [1], in assay [3], in assay [7], in assay [8], in assay [10] and in assay [11] was “inactive” throughout. Also, in assay [12], the Potency result is “inactive”. For the same molecule, the molecule was called inactive in [2], in assay [4] and in assay [5]. Further, the Potency in assay [6] was 0.106 µM (active); in assay [9], 17.4 µM (active).
`Nc1cc(N)cc(C(=O)O)c1`: the Potency entry in [1], in [3], in assay [10], in [11] and in [12] was “inactive” each time. In addition, the call in assay [2], in assay [4] and in [5] was inactive. The figures for the Potency in assay [6], in [7] and in assay [8] were 34.4 µM (active), 35.6 µM (active) and 79.6 µM (active), respectively.
`Nc1ccn(C2CO[C@H](CO)O2)c(=O)n1` (stereo not given in full): the Potency entry in [1], in assay [3], in [6], in assay [7], in assay [8] and in [9] was “inactive” each time. Moreover, the Potency entry in [10], in assay [11] and in [12] was “inactive” throughout. For the same molecule, the molecule was classed as inactive in assay [2] and in assay [4].
For the molecule `C#CC(O)CCCCC` (stereo not given), the Potency result in [1], in [3], in assay [6], in assay [7], in assay [9] and in [11] was “inactive” each time. Besides, the Potency result in assay [12] is “inactive”. Moreover, the result in assay [2], in assay [4] and in [5] was inactive. Moreover, the Potency in assay [8] was 80.3 µM (active).
In the case of `CC(C)(C)CC(C)(C)N`, the Potency entry in [1], in assay [3], in [6], in [7], in assay [9] and in assay [11] was “inactive” throughout. The Potency result in [12] is “inactive”. Also, the result in assay [2], in assay [4] and in assay [5] was inactive. The Potency in assay [10] is 30.8 µM (active).
With `CCCCc1ccc(N)cc1`, the Potency entry in assay [1], in assay [3], in assay [6] and in [11] was “inactive” in each case. Also, the call in assay [2], in assay [4] and in assay [5] was inactive. The Potency in assay [8] was 39.9 µM (active); in assay [9], 44.8 µM (active); in assay [10] it was 35.6 µM (active).
For the molecule `C#CC(O)C(CC)CCCC` (stereo not given), the Potency entry in assay [1], in assay [3], in assay [7] and in assay [11] was “inactive” each time. Besides, the result in [2], in assay [4] and in [5] was inactive. Also, the Potency in [8] is 71 µM (active).
In the case of `O=S(=O)(O)c1ccccc1O`, the Potency result in [1], in assay [3], in [6], in assay [9], in assay [10] and in assay [11] was “inactive” throughout. Moreover, the Potency entry in assay [12] was “inactive”. Besides, the molecule was called inactive in [2], in assay [4] and in assay [5]. Further, the Potency in [7] is 25.2 µM (active).
In the case of `NC(=O)CCCCC1CCSS1` (stereo not given), the Potency entry in assay [1], in [3], in assay [6], in assay [14], in assay [15] and in [7] was “inactive” in each case. In addition, the Potency entry in assay [8], in assay [9], in [10], in assay [11] and in assay [12] was “inactive” each time. Besides, the call in assay [2] and in assay [4] was inactive. For the same molecule, the max activation in assay [13] was -4.58%.
For the molecule `Cn1cnc2c(=O)[nH]c(N)nc21`, the Potency result in [1], in assay [3], in assay [6], in [7], in assay [9] and in assay [11] was “inactive” each time. In addition, in assay [12], the Potency result was “inactive”. The result in assay [2], in assay [4] and in assay [5] was inactive. Moreover, in assay [10], the Potency is 28.3 µM (active).
